This is part of a sample that, as a whole, favours compounds with a hit. Of some 79,000 tested, about 15% had one in any assay. Unmarked numbers belong to inactive results. Active and inactive are the calls of the source. Cut-off read from the data, not from the text of the source: active = growth inhibition above about 70%; inactive = the rest.
Columns and labels:
[1] = NCI Yeast Anticancer Drug Screen. Data for the rad50 strain (AID 155);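 note: 0% = growth of vehicle-only cultures of the same strain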; conditions: S. cerevisiae rad50 strain growth inhibition; at 50.0 µM; hits give high values
Summary of the method: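 Genetically altered yeast (DNA repair pathway); compound treatment; growth inhibition vs vehicle ctrl.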

[2] = NCI Yeast Anticancer Drug Screen. Data for the mec2-1 strain (AID 157); conditions: S. cerevisiae mec2-1 strain, at 50.0 µM, hits give high values
Summary of the method: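 Growth inhibition is read against vehicle-treated controls after compound exposure of the mec2-1 yeast strain, which is defective in DNA damage repair or cell cycle control.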

[3] = NCI Yeast Anticancer Drug Screen. Data for the sgs1 mgt1 strain (AID 161);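 note: 0% = growth of cultures given vehicle only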; conditions: S. cerevisiae sgs1 mgt1 strain, at 50.0 µM, hits give high values
Summary of the method: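 Growth of a repair-deficient yeast mutant was monitored after compound treatment and expressed as inhibition relative to vehicle-treated cultures.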

[4] = NCI Yeast Anticancer Drug Screen. Data for the cln2 rad14 strain (AID 165);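 note: 0% = growth equal to vehicle treated cultures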; conditions: S. cerevisiae cln2 rad14 strain, at 50.0 µM, hits give high values
Summary of the method: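 Growth inhibition, relative to vehicle-treated controls, is the read-out. The test organism is a yeast strain with defined genetic alterations, cln2 rad14.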

[5] = NCI Yeast Anticancer Drug Screen. Data for the bub3 strain (AID 167); conditions: S. cerevisiae bub3 mutant strain, at 50.0 µM, hits give high values
Summary of the method: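 Yeast carrying a defined mutation is treated with each compound, and growth is compared with that of vehicle-exposed cells to give inhibition.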

[6] = NCI Yeast Anticancer Drug Screen. Data for the mlh1 rad18 strain (AID 175); conditions: S. cerevisiae mlh1 rad18 strain growth inhibition; at 50.0 µM; hits give high values
Summary of the method: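 Cells of a genetically altered yeast strain, deficient in DNA damage repair, were treated with compound. Their growth was then compared with that of vehicle-treated cultures to give inhibition.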

SMILES	growth inhibition [1]	growth inhibition [2]	growth inhibition [3]	growth inhibition [4]	growth inhibition [5]	growth inhibition [6]
COC(=O)CCNCCSC(=O)c1ccccc1	23.5%	-9.1%	-6%	12.9%	8.55%	4.6%
Cc1ccc(C)c2c1CCc1cc3ccccc3nc1-2	26.4%	-7.5%	11.8%	7.9%	30.2%	13.8%
O=C(ON=C1c2ccccc2C(Br)C(Br)c2ccccc21)c1ccccc1 (stereo not given)	38%	16.9%	35.7%	17.6%	49%	30.6%
CC(C)(CO)C(O)C(=O)NCCO (stereo not given)	14.8%	-0.15%	6.05%	5.15%	3.3%	-10.4%
O=C(NNC(=O)c1ccc2ccccc2c1)c1ccc(Cl)c(Cl)c1	-13.3%	-23.3%	-2.65%	17.1%	-5.25%	-14.1%
COC(=O)[C@H]1[C@H]2C[C@@H]3c4[nH]c5cc(OC)ccc5c4CCN3C[C@H]2C[C@@H](OC(=O)c2cc(OC)c(OC)c(OC)c2)[C@@H]1OC	16.5%	-14.2%	-8.9%	-3.65%	25.7%	12.8%
COc1cc(/C=C2\CCC(CN(C)C)C2=O)ccc1OC(=O)c1ccccc1 (stereo not given)	86.6% (active)	91.1% (active)	86% (active)	89.1% (active)	85.2% (active)	89.7% (active)
O=C(CP(c1ccccc1)c1ccccc1)c1cccc(C(=O)CP(c2ccccc2)c2ccccc2)c1	-4.3%	-22.1%	-5.05%	-8.6%	-14.3%	-19.4%
OCCNCN(CNCCO)c1nc(N(CNCCO)CNCCO)nc(N(CNCCO)CNCCO)n1	55.6%	19.7%	32.6%	-49.5%	2.8%	12.4%
CC(=O)Oc1nnc(-c2ccccc2)c(-c2ccccc2)n1	24.5%	16.9%	17.1%	13.8%	7.4%	17.3%
CCOC(=O)C(c1ccccc1)c1ccccc1	-11.4%	-26.7%	-17.6%	-43.2%	-12.8%	-12.2%
O=S1Cc2nc3ccccc3n2C1c1c(F)cccc1F (stereo not given)	1.25%	-6.1%	-4%	21.6%	3.6%	-18.8%
Nc1ccccc1N1C(=O)C(Cl)=C(Cl)C1=O	39.5%	5.4%	21.5%	14.2%	3%	44%
COC(=O)C(CC(=O)Nc1ccc(Cl)c(Cl)c1)C(=O)C(=O)NC1C2CC3CC(C2)CC1C3 (stereo not given)	-3.15%	13.8%	-14.1%	7.8%	-8.65%	-9.05%
CCOC(=O)NC(=O)CC#N	-5.5%	-29.8%	13.4%	5.05%	-4.2%	10.7%
CCC(C)C1CCCCC1 (stereo not given)	-13%	-15.9%	-3.35%	3.85%	-12.8%	0.75%
Cc1cc(=O)n(-c2c(C)cccc2Cl)c(/C=C(\O)c2ccncc2)n1	4.25%	-2.65%	3.8%	8.3%	4.15%	2.85%
Cn1ccnc1Sc1ccccn1	-8.7%	30.1%	1.7%	21.9%	7.3%	6.15%
N/C(CCOCC/C(N)=N\O)=N/O	16.8%	25.4%	-22.4%	-1.85%	-2.3%	6.5%
Cc1cc(Cc2cc(C)c(NC(=O)C(=O)C3CCC4=C(SC5C=CC=CC5N4)C3=O)c(C(C)C)c2)cc(C(C)C)c1NC(=O)C(=O)C1CCC2=C(SC3C=CC=CC3N2)C1=O (stereo not given)	-15.8%	-13.6%	-8.1%	15.2%	15.3%	-28.1%
